Results published in PMC7862700, “An all-to-all approach to the identification of sequence-specific readers for epigenetic DNA modifications on cytosine”.

Columns and labels:
Test in all cases: DAPPL (digital affinity profiling via proximity ligation, sequencing); 10 mM Tris-HCl pH 7.5, 50 mM NaCl, 1 mM DTT, 4% glycerol, room temperature, 30 min; GST-TFs on glutathione beads, 16-mer random dsDNA library, 0.1% formaldehyde crosslink after washing; high values mean tight binding
Settings in all cases: protein: recombinant; tags: N-terminal GST; dsDNA, one strand shown
[1] = target: T1, FLI1 (Homo sapiens, UniProt Q01543 1-452)
T1 sequence: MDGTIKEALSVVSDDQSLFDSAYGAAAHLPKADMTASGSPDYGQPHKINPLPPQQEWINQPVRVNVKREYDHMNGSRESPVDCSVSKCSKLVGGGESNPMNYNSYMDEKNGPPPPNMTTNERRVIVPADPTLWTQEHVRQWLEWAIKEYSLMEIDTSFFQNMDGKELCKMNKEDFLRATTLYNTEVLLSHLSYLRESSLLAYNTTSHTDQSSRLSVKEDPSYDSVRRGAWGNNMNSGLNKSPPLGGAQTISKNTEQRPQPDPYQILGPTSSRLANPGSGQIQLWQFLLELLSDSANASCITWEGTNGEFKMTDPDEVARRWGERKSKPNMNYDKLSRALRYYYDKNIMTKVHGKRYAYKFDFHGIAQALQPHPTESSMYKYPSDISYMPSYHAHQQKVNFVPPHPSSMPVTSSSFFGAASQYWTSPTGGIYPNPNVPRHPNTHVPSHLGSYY
How it was run: (§1)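 Human transcription factors fused to GST were expressed in yeast, captured on glutathione beads, given DNA barcodes and pooled with a GST-only negative control. Pools were incubated with 200 nmole of a 16-mer random double-stranded DNA library in Tris/NaCl/DTT/glycerol buffer at room temperature for 30 min. They were then washed, crosslinked with 0.1% formaldehyde, proximity-ligated (BsaI/T4 ligase, 1 h, 37 °C), PCR-amplified and sequenced on an Illumina NextSeq500. Binding signal is each 6-mer's read frequency for a factor divided by its frequency for the GST control.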

[2] = target: T2, ELK1 (Homo sapiens, UniProt P19419 1-428)
T2 sequence: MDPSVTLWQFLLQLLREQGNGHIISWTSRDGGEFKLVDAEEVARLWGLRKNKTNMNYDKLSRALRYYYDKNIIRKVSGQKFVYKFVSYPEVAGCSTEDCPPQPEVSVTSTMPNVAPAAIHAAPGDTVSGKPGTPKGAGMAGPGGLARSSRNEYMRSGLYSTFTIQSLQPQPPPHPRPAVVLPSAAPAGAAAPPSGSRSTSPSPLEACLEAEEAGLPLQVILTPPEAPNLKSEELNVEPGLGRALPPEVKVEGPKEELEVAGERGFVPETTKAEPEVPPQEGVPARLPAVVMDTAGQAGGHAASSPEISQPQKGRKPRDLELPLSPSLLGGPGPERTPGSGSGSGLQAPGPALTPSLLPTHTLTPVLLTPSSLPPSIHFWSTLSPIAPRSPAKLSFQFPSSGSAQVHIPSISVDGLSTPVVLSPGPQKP
How it was run: as §1

[3] = target: T3, GABPA (Homo sapiens, UniProt Q06546 1-454)
T3 sequence: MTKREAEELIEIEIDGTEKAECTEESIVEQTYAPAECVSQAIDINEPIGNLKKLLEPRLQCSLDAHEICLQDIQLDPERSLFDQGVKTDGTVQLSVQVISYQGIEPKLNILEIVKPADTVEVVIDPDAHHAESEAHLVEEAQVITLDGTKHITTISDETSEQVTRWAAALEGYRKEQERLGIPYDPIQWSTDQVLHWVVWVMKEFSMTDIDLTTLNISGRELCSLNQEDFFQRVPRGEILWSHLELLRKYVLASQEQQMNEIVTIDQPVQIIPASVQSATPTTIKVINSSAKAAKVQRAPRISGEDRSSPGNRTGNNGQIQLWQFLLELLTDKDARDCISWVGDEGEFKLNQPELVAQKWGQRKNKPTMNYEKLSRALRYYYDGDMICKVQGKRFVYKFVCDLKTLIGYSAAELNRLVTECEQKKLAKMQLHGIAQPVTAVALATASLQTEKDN
How it was run: as §1

[4] = target: T4, ERG (Homo sapiens, UniProt P11308 1-479)
T4 sequence: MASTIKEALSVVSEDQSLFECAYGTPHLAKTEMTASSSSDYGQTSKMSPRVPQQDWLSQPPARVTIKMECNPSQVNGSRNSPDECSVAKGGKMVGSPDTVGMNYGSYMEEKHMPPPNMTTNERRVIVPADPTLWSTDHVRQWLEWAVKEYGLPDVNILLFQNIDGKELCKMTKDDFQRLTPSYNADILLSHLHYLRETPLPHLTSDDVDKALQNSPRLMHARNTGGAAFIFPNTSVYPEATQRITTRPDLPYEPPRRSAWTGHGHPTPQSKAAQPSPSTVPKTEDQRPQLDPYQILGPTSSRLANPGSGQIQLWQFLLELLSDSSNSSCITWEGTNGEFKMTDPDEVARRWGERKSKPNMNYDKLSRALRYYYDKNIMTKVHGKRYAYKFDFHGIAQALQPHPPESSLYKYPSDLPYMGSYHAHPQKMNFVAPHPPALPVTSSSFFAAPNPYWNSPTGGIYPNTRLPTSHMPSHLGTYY
How it was run: as §1

[5] = target: ELF1 (Homo sapiens, UniProt P32519 1-619)
How it was run: as §1

[6] = target: T5, EHF (Homo sapiens, UniProt Q9NZC4 1-300)
T5 sequence: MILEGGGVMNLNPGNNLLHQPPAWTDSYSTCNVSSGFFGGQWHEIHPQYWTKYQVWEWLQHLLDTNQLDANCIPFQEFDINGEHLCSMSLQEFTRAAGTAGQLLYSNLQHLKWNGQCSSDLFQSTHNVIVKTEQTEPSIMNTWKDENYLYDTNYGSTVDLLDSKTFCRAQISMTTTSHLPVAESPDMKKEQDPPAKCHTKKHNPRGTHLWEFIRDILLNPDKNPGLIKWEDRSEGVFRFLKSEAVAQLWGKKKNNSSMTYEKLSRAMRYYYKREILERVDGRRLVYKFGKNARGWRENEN
How it was run: as §1

[7] = target: SPI1 (Homo sapiens, UniProt P17947 1-270)
How it was run: as §1

[8] = target: SPIB (Homo sapiens, UniProt Q01892 1-262)
How it was run: as §1

[9] = target: T6, ELK3 (Homo sapiens, UniProt P41970 1-407)
T6 sequence: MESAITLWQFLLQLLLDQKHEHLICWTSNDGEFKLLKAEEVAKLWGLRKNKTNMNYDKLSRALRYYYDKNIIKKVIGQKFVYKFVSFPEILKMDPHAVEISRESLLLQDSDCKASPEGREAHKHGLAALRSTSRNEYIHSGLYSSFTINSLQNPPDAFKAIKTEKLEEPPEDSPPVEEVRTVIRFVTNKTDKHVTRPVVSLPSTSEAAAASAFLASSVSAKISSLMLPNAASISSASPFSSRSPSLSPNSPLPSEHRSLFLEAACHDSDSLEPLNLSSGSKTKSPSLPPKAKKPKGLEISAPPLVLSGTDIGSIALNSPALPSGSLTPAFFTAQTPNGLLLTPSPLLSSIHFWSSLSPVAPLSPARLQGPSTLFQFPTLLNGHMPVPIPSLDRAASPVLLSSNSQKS
How it was run: as §1

ELF1, sequence (P32519 whole entry): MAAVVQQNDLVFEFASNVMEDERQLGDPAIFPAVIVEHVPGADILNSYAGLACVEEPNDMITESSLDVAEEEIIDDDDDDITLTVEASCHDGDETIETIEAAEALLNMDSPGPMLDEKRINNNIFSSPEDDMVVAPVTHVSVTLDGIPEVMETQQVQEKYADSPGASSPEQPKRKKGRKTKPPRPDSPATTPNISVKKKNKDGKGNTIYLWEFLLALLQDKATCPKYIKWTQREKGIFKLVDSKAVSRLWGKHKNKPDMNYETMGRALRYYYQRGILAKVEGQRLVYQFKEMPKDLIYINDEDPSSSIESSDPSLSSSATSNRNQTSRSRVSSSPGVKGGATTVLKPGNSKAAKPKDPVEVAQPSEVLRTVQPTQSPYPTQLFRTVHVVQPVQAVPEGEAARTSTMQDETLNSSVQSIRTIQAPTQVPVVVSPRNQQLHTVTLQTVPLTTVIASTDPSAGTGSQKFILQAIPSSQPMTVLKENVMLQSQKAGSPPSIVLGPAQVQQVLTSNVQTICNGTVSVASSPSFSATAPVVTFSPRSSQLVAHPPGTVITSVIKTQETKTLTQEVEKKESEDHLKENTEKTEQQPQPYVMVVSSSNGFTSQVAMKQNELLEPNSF
SPIB, sequence (Q01892 whole entry): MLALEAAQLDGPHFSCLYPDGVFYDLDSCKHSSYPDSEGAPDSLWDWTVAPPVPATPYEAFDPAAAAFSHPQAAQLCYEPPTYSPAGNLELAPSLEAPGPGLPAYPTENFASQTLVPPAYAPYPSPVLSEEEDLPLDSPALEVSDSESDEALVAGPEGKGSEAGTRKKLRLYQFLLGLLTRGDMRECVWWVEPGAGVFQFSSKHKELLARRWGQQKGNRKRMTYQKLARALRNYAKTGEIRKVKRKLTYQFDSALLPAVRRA

Sequence | binding signal [1] | binding signal [2] | binding signal [3] | binding signal [4] | binding signal [5] | binding signal [6] | binding signal [7] | binding signal [8] | binding signal [9]
ATCTGT | 1.25 fold enrichment (6-mer frequency, TF over GST control) | 1.24 fold enrichment (6-mer frequency, TF over GST control) | 1.18 fold enrichment (6-mer frequency, TF over GST control) | 1.19 fold enrichment (6-mer frequency, TF over GST control) | 1.18 fold enrichment (6-mer frequency, TF over GST control) | 1.11 fold enrichment (6-mer frequency, TF over GST control) | 1.13 fold enrichment (6-mer frequency, TF over GST control) | 1.14 fold enrichment (6-mer frequency, TF over GST control) | 1.07 fold enrichment (6-mer frequency, TF over GST control)
TACAAA | 1.14 fold enrichment (6-mer frequency, TF over GST control) | 1.14 fold enrichment (6-mer frequency, TF over GST control) | 1.1 fold enrichment (6-mer frequency, TF over GST control) | 1.08 fold enrichment (6-mer frequency, TF over GST control) | 1.14 fold enrichment (6-mer frequency, TF over GST control) | 1.2 fold enrichment (6-mer frequency, TF over GST control) | 1.07 fold enrichment (6-mer frequency, TF over GST control) | 1.06 fold enrichment (6-mer frequency, TF over GST control) | 1.06 fold enrichment (6-mer frequency, TF over GST control)
ATGTAC | 1.31 fold enrichment (6-mer frequency, TF over GST control) | 1.31 fold enrichment (6-mer frequency, TF over GST control) | 1.19 fold enrichment (6-mer frequency, TF over GST control) | 1.11 fold enrichment (6-mer frequency, TF over GST control) | 1.27 fold enrichment (6-mer frequency, TF over GST control) | 1.25 fold enrichment (6-mer frequency, TF over GST control) | 1.23 fold enrichment (6-mer frequency, TF over GST control) | 1.27 fold enrichment (6-mer frequency, TF over GST control) | 1.26 fold enrichment (6-mer frequency, TF over GST control)
CCATCA | 1.26 fold enrichment (6-mer frequency, TF over GST control) | 1.21 fold enrichment (6-mer frequency, TF over GST control) | 1.22 fold enrichment (6-mer frequency, TF over GST control) | 1.15 fold enrichment (6-mer frequency, TF over GST control) | 1.29 fold enrichment (6-mer frequency, TF over GST control) | 1.18 fold enrichment (6-mer frequency, TF over GST control) | 1.19 fold enrichment (6-mer frequency, TF over GST control) | 1.17 fold enrichment (6-mer frequency, TF over GST control) | 1.2 fold enrichment (6-mer frequency, TF over GST control)
TTTGGG | 1.27 fold enrichment (6-mer frequency, TF over GST control) | 1.34 fold enrichment (6-mer frequency, TF over GST control) | 1.37 fold enrichment (6-mer frequency, TF over GST control) | 1.25 fold enrichment (6-mer frequency, TF over GST control) | 1.25 fold enrichment (6-mer frequency, TF over GST control) | 1.28 fold enrichment (6-mer frequency, TF over GST control) | 1.4 fold enrichment (6-mer frequency, TF over GST control) | 1.18 fold enrichment (6-mer frequency, TF over GST control) | 1.29 fold enrichment (6-mer frequency, TF over GST control)
TGTCTC | 1.31 fold enrichment (6-mer frequency, TF over GST control) | 1.31 fold enrichment (6-mer frequency, TF over GST control) | 1.31 fold enrichment (6-mer frequency, TF over GST control) | 1.23 fold enrichment (6-mer frequency, TF over GST control) | 1.2 fold enrichment (6-mer frequency, TF over GST control) | 1.22 fold enrichment (6-mer frequency, TF over GST control) | 1.29 fold enrichment (6-mer frequency, TF over GST control) | 1.28 fold enrichment (6-mer frequency, TF over GST control) | 1.15 fold enrichment (6-mer frequency, TF over GST control)
CTTGTC | 1.17 fold enrichment (6-mer frequency, TF over GST control) | 1.33 fold enrichment (6-mer frequency, TF over GST control) | 1.32 fold enrichment (6-mer frequency, TF over GST control) | 1.19 fold enrichment (6-mer frequency, TF over GST control) | 1.22 fold enrichment (6-mer frequency, TF over GST control) | 1.19 fold enrichment (6-mer frequency, TF over GST control) | 1.35 fold enrichment (6-mer frequency, TF over GST control) | 1.23 fold enrichment (6-mer frequency, TF over GST control) | 1.34 fold enrichment (6-mer frequency, TF over GST control)
